Inconclusive results are not listed. Active and inactive are the calls of the source. How the source made its calls, unless noted: active means hit-call score of the fitted dose curve at least 0.9, where 1 is the maximum; inconclusive means response in the unintended direction; inactive means score below 0.9.

The target of assay [1] is Estrogen receptor beta (Homo sapiens) (UniProt Q92731). Briefly: OT_ER_ERbERb_1440: Odyssey Thera (OT) 24-hour HEK293T Protein-Complementation Assay for Estrogen Receptor-beta/-beta Homodimer (AID 2283380).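 Further: scored as signal increase over DMSO baseline for both agonists and antagonists.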 The method in brief:
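HEK293T cells stably expressing ER beta LBD (aa 310-547) homodimer fragment-complementation reporter, dosed 24 h. Cells formaldehyde-fixed, Draq5-stained; gain in nuclear (agonist) or nuclear plus cytoplasmic (antagonist) fluorescence versus DMSO read by laser scanning cytometry.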

Assay [2] addresses Estrogen receptor (Homo sapiens) (UniProt P03372). Briefly: OT_ERa_GFPERaERE_0480: Odyssey Thera (OT) 8-hour HeLa Transcription Induction Assay for Estrogen Receptor (AID 2283381; active means hit-call score of the fitted dose curve at least 0.9, where 1 is the maximum; inactive means score below 0.9). The method, boiled down:
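HeLa cells expressing GFP reporter under estrogen response element, imaged 8 h after dosing. GFP induction quantified by high-content fluorescence microscopy image analysis; gain of signal fitted versus DMSO.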

For assay [3] the target is unchanged. In words: OT_ERa_GFPERaERE_0120: Odyssey Thera (OT) 2-hour HeLa Transcription Induction Assay for Estrogen Receptor (AID 2283382). The method in brief: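 HeLa cells were dosed for 2 h, then GFP reporter induction was quantified by fluorescence microscopy with high-content image analysis. Gain of signal fitted against DMSO baseline.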
For assay [4], the target named is Bile acid receptor (Homo sapiens) (UniProt Q96RI1). Briefly: OT_FXR_FXRSRC1_1440: Odyssey Thera (OT) 24-hour HEK293T Protein-Complementation Assay for Farnesoid X receptor/SRC-1 Co-activator (AID 2283384). The method in brief:
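HEK293T cells, 24 h after chemical dosing. FXR–SRC-1 coactivator interaction read as fluorescence from protein-fragment complementation of a split reporter. Gain of signal fitted against DMSO baseline.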

Assay [5] has as its target Retinoic acid receptor RXR-alpha (Homo sapiens) (UniProt P19793). In words: OT_NURR1_NURR1RXRa_0480: Odyssey Thera (OT) 8-hour HEK293T Protein Complementation Assay for Nurr1/retinoid X receptor (RXR) (AID 2283385). The method, boiled down: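 HEK293T cells expressing Nurr1 and RXRα fused to reporter fragments (protein-fragment complementation); fluorescence measured 8 h after dosing. Gain of signal fitted relative to DMSO.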

The target is the same in assay [6]. Briefly: OT_NURR1_NURR1RXRa_1440: Odyssey Thera (OT) 24-hour HEK293T Protein Complementation Assay for Nurr1/retinoid X receptor (RXR) (AID 2283386). The method, boiled down:
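HEK293T protein-fragment complementation of Nurr1 and RXRα fused to reporter fragments; compounds 24 h. Fluorescence gain from reconstituted reporter fitted versus DMSO.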

The target in assay [7] is Peroxisome proliferator-activated receptor gamma (Homo sapiens) (UniProt P37231). In words: OT_PPARg_PPARgSRC1_0480: Odyssey Thera (OT) 8-hour Protein-Complementation Assay for Peroxisome Proliferator-activated Receptor Gamma / SRC-1 Co-activator (AID 2283387). The method in brief:
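Read-out: 488 nm N/C fluorescence ratio from complemented Venus YFP fragments, ≥350 cells per image, gain-of-signal fitted against DMSO baseline. Fusions of PPARg/SRC-1 with IFP1/IFP2 expressed transiently in HEK293T; compounds applied 8 h.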

Assay [8] has the same target. Briefly: OT_PPARg_PPARgSRC1_1440: Odyssey Thera (OT) 24-hour Protein-Complementation Assay for Peroxisome Proliferator-activated Receptor Gamma/ SRC-1 Co-activator (AID 2283388). The method in brief: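 HEK293T transiently transfected with PPARg/SRC-1 split-Venus YFP fusions 48 h before dosing, then treated 24 h at 37C. Fixed cells imaged; nuclear/cytoplasmic 488 nm fluorescence ratio, gain of signal versus DMSO.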

Assay [9] can be described thus: CEETOX_H295R_11DCORT: CeeTox H295R High-throughput Steroidogenesis Assay for 11-Deoxycortisol (11DCORT) (AID 2283432; active means hit-call score of the fitted dose curve at least 0.9, where 1 is the maximum; inactive means score below 0.9;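 on AC50: human adrenal H295R cells prestimulated with 10 µM forskolin for 48 h; 11-deoxycortisol secreted into the medium measured by LC-MS/MS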). The conditions noted are these: actives raise or lower the signal. The method in brief:
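H295R cells; 10 uM forskolin prestim 48 h; compound in 0.1% DMSO 48 h; media extracted with MTBE; 11-deoxycortisol by LC-MS/MS, 7-point standard curve; gain/loss vs DMSO baseline; viability by MTT in same wells.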

Assay [10] can be described thus: CEETOX_H295R_OHPREG: CeeTox H295R High-throughput Steroidogenesis Assay for OH-Pregnenolone (OHPREG) (AID 2283434; active means hit-call score of the fitted dose curve at least 0.9, where 1 is the maximum; inactive means score below 0.9). The conditions noted are these: actives raise or lower the signal. The method, boiled down:
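H295R cells pre-stimulated 48 h with 10 uM forskolin, then exposed 48 h to chemical in 0.1% DMSO. 17alpha-hydroxypregnenolone in medium quantified by MTBE extraction and HPLC-MS/MS; bidirectional fit versus DMSO, viability checked by MTT.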

Sequence of Estrogen receptor (Homo sapiens) (P03372 whole entry, looked up): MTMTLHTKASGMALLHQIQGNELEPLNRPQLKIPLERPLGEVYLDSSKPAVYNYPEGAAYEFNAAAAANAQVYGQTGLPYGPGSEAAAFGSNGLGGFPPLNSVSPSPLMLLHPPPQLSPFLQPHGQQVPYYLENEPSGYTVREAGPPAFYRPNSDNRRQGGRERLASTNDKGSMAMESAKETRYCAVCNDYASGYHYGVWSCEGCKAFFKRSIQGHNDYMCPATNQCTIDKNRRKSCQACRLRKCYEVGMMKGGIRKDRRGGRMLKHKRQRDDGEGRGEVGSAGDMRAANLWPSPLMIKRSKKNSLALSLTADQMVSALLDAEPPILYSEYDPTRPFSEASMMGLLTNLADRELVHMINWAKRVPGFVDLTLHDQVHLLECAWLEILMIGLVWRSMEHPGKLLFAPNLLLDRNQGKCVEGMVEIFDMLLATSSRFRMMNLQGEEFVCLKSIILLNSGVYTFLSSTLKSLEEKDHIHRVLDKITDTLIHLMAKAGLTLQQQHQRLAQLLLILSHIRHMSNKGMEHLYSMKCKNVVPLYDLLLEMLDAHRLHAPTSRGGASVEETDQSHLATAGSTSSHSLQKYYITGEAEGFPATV
Sequence of Peroxisome proliferator-activated receptor gamma (Homo sapiens) (P37231 whole entry, looked up, the tested form may be a part): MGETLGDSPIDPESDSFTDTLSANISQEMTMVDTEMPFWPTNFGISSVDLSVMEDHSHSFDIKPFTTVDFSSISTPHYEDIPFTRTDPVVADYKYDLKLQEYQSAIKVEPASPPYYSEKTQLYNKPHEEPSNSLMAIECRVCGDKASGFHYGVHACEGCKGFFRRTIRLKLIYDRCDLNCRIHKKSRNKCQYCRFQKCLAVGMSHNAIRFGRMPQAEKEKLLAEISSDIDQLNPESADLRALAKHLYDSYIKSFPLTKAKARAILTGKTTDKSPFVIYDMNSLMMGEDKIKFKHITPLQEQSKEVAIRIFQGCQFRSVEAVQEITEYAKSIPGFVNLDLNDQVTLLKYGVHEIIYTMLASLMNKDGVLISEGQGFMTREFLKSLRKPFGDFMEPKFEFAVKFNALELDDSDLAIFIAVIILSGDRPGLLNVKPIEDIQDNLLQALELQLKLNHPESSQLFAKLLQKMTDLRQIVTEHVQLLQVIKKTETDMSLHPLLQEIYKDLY
Sequence of Estrogen receptor beta (Homo sapiens) (Q92731 whole entry, looked up, the tested form may be a part): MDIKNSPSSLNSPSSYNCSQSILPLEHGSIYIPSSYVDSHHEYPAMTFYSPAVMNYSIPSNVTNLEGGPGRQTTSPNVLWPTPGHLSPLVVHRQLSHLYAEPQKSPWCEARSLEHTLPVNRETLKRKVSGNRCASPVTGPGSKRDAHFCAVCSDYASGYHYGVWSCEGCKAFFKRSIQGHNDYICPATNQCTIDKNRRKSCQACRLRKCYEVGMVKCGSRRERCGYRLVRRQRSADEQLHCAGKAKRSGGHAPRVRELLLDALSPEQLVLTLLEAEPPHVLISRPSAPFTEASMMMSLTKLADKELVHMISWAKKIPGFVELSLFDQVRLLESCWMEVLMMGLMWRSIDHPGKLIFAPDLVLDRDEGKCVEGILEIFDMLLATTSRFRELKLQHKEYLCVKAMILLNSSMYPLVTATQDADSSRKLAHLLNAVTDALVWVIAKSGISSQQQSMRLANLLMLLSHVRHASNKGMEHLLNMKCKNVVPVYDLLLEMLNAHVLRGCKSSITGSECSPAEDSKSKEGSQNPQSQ
Sequence of Bile acid receptor (Homo sapiens) (Q96RI1 whole entry, looked up, the tested form may be a part): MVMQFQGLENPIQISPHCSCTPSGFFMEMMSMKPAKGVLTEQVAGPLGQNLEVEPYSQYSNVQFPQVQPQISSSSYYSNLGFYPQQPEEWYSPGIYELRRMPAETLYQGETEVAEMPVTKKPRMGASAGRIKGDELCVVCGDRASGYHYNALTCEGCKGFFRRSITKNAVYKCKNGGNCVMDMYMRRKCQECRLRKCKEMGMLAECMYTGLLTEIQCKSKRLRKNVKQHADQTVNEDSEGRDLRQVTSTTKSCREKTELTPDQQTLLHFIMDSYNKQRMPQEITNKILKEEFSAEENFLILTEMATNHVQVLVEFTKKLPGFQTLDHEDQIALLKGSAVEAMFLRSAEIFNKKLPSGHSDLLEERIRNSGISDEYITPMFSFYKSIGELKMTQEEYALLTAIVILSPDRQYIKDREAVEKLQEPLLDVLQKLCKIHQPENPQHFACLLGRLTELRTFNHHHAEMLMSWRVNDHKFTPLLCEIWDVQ
Sequence of Retinoic acid receptor RXR-alpha (Homo sapiens) (P19793 whole entry, looked up, the tested form may be a part): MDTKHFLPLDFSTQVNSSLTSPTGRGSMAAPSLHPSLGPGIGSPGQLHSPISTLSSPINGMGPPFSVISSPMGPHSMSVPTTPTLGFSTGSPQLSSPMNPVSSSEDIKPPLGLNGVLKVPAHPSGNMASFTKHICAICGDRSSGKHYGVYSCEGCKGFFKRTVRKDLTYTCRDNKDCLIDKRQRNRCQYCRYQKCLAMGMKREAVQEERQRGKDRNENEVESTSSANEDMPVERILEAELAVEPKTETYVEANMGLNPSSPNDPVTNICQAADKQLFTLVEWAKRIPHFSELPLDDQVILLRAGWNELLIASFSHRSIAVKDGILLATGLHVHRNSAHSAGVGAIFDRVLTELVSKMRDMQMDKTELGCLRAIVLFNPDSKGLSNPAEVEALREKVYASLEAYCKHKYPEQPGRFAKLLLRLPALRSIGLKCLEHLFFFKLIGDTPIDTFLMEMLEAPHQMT

A word on the AC50: it is the midpoint of the concentration-response curve, whichever way the signal moves. For the compound `BrC1CCC(Br)C(Br)CCC(Br)C(Br)CCC1Br` (configuration not stated), the outcome in [1], in [2], in [3], in assay [5], in [6] and in [7] was inactive. Also, the outcome in assay [8] was inactive. In addition, the AC50 in assay [4] is 17.4 µM (active).

Turning to `O=C1c2ccccc2C(=O)N1SC1CCCCC1`, the result in assay [1] and in assay [2] was inactive. In addition, the concentration at half-maximal activity (AC50) in assay [3] is 36.3 µM (active).

As for `CCCCc1ccc(N)cc1`, the result in assay [1], in assay [2], in assay [3], in assay [6], in assay [7] and in assay [8] was inactive.

For the compound `NC(=O)Nc1ccc(Cl)cc1`, the outcome in assay [1], in [2], in assay [3], in [6], in assay [7] and in assay [8] was inactive. For the same compound, the compound was called inactive in assay [9] and in assay [10].

Regarding `CCCCCCCCCCCCCC(=O)O`, the compound was classed as inactive in [1], in assay [2], in assay [3], in assay [6], in assay [7] and in assay [8]. In [4], the AC50 is 81.8 µM (active).

In the case of `CC(C)(N)CO`, the compound was called inactive in assay [1], in [2], in [3], in [4], in assay [7] and in assay [8].

Turning to `C=CCOc1nc(OCC=C)nc(OCC=C)n1`, in assay [9], the AC50 is 25.9 µM (active).

Take `O=c1cc(-c2ccccc2)oc2cc(O)cc(O)c12`: in assay [9], the compound was called inactive.

Take `CCCC1CCC(=O)O1` (configuration not stated): the call in assay [5], in assay [7] and in [8] was inactive.

With `C#C[C@]1(O)CC[C@H]2[C@@H]3CCC4=Cc5oncc5C[C@]4(C)[C@H]3CC[C@@]21C`, the AC50 in [9] is 5.4 µM (active); in [10], 360 nM (active).

Turning to `C=CC(C)(C)O`, the call in assay [9] and in [10] was inactive.

As for `CCCOCC(C)O` (configuration not stated), the compound was called inactive in assay [7] and in assay [8].

Turning to `CCCCCCCCCCC(CO)CCCCCCCC` (configuration not stated), the compound was called inactive in assay [6], in [7] and in assay [8].

For `CCN(CC)CCOC(=O)c1ccc(N)cc1`, the call in assay [7] and in [8] was inactive.

Turning to `NC(=O)NC1NC(=O)NC1=O` (configuration not stated), the call in assay [5], in assay [6], in assay [7] and in assay [8] was inactive.

Turning to `NCCCCCCN`, the result in assay [5], in [7] and in assay [8] was inactive.

For the compound `COc1cc(C(C)(C)C)c(O)c(C(C)(C)C)c1`, the compound was classed as inactive in [4], in [7] and in assay [8].

As to `CC1CC(OC(=O)c2ccccc2O)CC(C)(C)C1` (configuration not stated), the AC50 in [5] was 92.8 µM (active). Also, the compound was classed as inactive in assay [7] and in assay [8].

Consider `CC(C)C[C@H]1C(=O)N2CCC[C@H]2[C@]2(O)O[C@](NC(=O)[C@@H]3C=C4c5cccc6[nH]c(Br)c(c56)C[C@H]4N(C)C3)(C(C)C)C(=O)N12`, for which the result in assay [7] and in assay [8] was inactive.

As to `Cc1ccc(O)c(C(C)(C)C)c1`, the AC50 in [5] was 50 µM (active). For the same compound, the compound was classed as inactive in [6], in assay [7] and in assay [8].

As to `O=C(O)c1ccc(C(=O)O)cc1`, the outcome in assay [6], in assay [7] and in assay [8] was inactive.

Turning to `CC(=O)OCCC(C)CC(C)(C)C` (configuration not stated), the outcome in assay [2], in assay [3], in [4], in assay [6], in [7] and in [8] was inactive.

In the case of `CC(C)(C)C(=O)c1ccccc1`, the call in [2], in [3], in [5] and in [6] was inactive.

For `O=C(O)C[C@H](O)C[C@H](O)/C=C/c1c(C2CC2)nc2ccccc2c1-c1ccc(F)cc1`, the AC50 is 0.0625 µM (active) in assay [9] and 2.06 nM (active) in assay [10].

As for `CC(=O)C=CC1=C(C)CCCC1(C)C`, the call in [2], in assay [3], in assay [6], in [7] and in assay [8] was inactive. For the same compound, in assay [5], the AC50 is 50 µM (active).

For `CSc1nc(NC2CC2)nc(NC(C)(C)C)n1`, the result in assay [5], in assay [7], in assay [8] and in assay [10] was inactive.

For the compound `Nc1cc([N+](=O)[O-])ccc1Cl`, the compound was classed as inactive in assay [9] and in assay [10].

Turning to `Nc1ccc(F)c([N+](=O)[O-])c1`, the result in [9] and in [10] was inactive.

In the case of `CC(C)=CCCC(C)CC=O` (configuration not stated), the compound was classed as inactive in assay [4], in assay [5], in [7] and in assay [8].

For `O=C1NC(=O)c2ccccc21`, the compound was called inactive in [4], in assay [5], in [6], in [7] and in assay [8].

In the case of `COc1cc2ncnc(Nc3cccc(Cl)c3)c2cc1OC`, the compound was called inactive in [9] and in assay [10].

As to `CCCCCCCCCCCCN`, the figures for the half-maximal activity concentration (AC50) in assay [5] and in assay [6] were 11 µM (active) and 10.6 µM (active), respectively. The result in assay [7] and in assay [8] was inactive.

On to `CC1(C)[C@H](C(=O)OCc2cccc(Oc3ccccc3)c2)[C@@H]1C=C(Cl)Cl`, for which the call in [9] and in assay [10] was inactive.

For `Cc1cccc(C)c1C`, the call in assay [9] and in assay [10] was inactive.

For the compound `CN(C)CCCN`, the result in [2], in [3], in [4], in [6], in assay [7] and in assay [8] was inactive.

Take `Cc1ccc2n[nH]nc2c1`: the call in [9] and in assay [10] was inactive.

Take `O=C(O)Cc1cccc2ccccc12`: the compound was classed as inactive in [7] and in assay [8].

With `CCCCCCCCCCCCCCCC(=O)OC[C@H](O)[C@H]1OC(=O)C(O)=C1O`, the compound was called inactive in [2], in [3], in assay [5], in assay [7] and in [8]. The AC50 in assay [6] was 84.2 µM (active).

(Values after PubChem BioAssay (EPA / NIEHS).)
